Test results published in PubChem BioAssay (EPA / NIEHS).
The source made the active and inactive calls. The calls were made as follows: active = hit-call score of the fitted dose curve at least 0.9, where 1 is the maximum; inactive = score below 0.9.

What was measured:
[1] = biological target: Bile acid receptor (Homo sapiens) (UniProt Q96RI1); assay: ATG_IR1_CIS: Attagene CIS-FACTORIAL HepG2 Assay for human Nuclear Receptor Subfamily 1 Group H Member 4 (NR1H4), IR1 submotif (AID 2282946); conditions: IR1 reporter transcription, actives raise or lower the signal
Procedure, shortened: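 Readout: reporter transcript levels by RT-PCR with fluorescent capillary electrophoresis, from HepG2 cells transiently transfected with multiplexed cis-regulated reporters and dosed 24 h. Gain- or loss-of-signal fitted versus DMSO negative control.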

[2] = ATG_ISRE_CIS: Attagene CIS-FACTORIAL HepG2 Assay for human Interferon Regulatory Factor 1 (IRF1) binding to an Interferon-Stimulated Response Element (ISRE) (AID 2282948); conditions: HepG2 ISRE cis-reporter (Attagene), mRNA transcription readout; actives raise or lower the signal
Procedure, shortened: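 Signal reflects induction or loss of ISRE-linked reporter mRNA in transiently transfected HepG2 cells after a 24 h treatment, detected by fluorescent RT-PCR fragments on capillary electrophoresis and normalised to DMSO.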

[3] = ATG_M_06_CIS: Attagene CIS-FACTORIAL HepG2 Assay for M06 Transcription Factor (Internal Marker) (AID 2282950); conditions: HepG2 Attagene CIS-FACTORIAL M06 internal marker reporter; actives raise or lower the signal
Procedure, shortened: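 Steps: transfect HepG2 with multiplexed cis-element reporter constructs; dose chemical 24 h; extract RNA with DNase treatment; reverse-transcribe, PCR-amplify, 6-FAM label, HpaI digest; separate fragments by capillary electrophoresis. Activity fitted both directions versus DMSO.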

[4] = biological target: Hypoxia-inducible factor 1-alpha (Homo sapiens) (UniProt Q16665); assay: ATG_HIF1a_CIS: Attagene CIS-FACTORIAL HepG2 Assay for human Hypoxia Inducible Factor 1 (HIF1A) (AID 2282951); conditions: HepG2 Attagene cis-factorial HIF1a reporter transcription; actives raise or lower the signal
Procedure, shortened: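 Cis-element reporter constructs were transiently transfected into HepG2 cells, which were treated for 24 h; reporter RNA was reverse-transcribed, amplified, labelled and resolved by capillary electrophoresis.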

[5] = biological target: Hepatocyte nuclear factor 6 (Homo sapiens) (UniProt Q9UBC0); assay: ATG_HNF6_CIS: Attagene CIS-FACTORIAL HepG2 Assay for human Hepatocyte Nuclear Factor 6 (HNF6) (AID 2282952); conditions: HepG2 Attagene cis-factorial HNF6 reporter transcription; actives raise or lower the signal
Procedure, shortened: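 Activity values derive from bidirectional fitting against DMSO of reporter mRNA levels, measured by capillary electrophoresis of labelled RT-PCR products from HepG2 cells exposed 24 h.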

[6] = biological target: Heat shock factor protein 1 (Homo sapiens) (UniProt Q00613); assay: ATG_HSE_CIS: Attagene CIS-FACTORIAL HepG2 Assay for human Heat Shock Transcription Factor 1 (HSE) (AID 2282953); conditions: HepG2 HSE cis-reporter, Attagene RNA transcription; actives raise or lower the signal
Procedure, shortened: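 Cells were transfected with cis-element-driven reporter constructs, dosed for 24 h, then total RNA was reverse-transcribed and reporter cDNA amplified, FAM-labelled and digested with HpaI. Fragments were resolved by capillary electrophoresis; gain or loss was fitted against DMSO.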

[7] = ATG_MRE_CIS: Attagene CIS-FACTORIAL HepG2 Assay for human Metal Responsive Element (MRE) (AID 2282954); conditions: HepG2 MRE cis-reporter transcription, Attagene multiplex; actives raise or lower the signal
Procedure, shortened: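 Cells were transfected with cis-promoter reporter transcription units, then dosed for 24 h. RNA was reverse-transcribed, amplified, fluorescently labelled and resolved by capillary electrophoresis, and activity was fitted in both directions relative to DMSO.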

[8] = biological target: Paired box protein Pax-6 (Homo sapiens) (UniProt P26367); assay: ATG_Pax6_CIS: Attagene CIS-FACTORIAL HepG2 Assay for human Paired Box 6 (PAX6) (AID 2282956); conditions: HepG2 CIS-FACTORIAL PAX6 reporter transcription, RNA readout; actives raise or lower the signal
Procedure, shortened: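 Values derive from bidirectional curve fitting of reporter mRNA signal relative to DMSO. HepG2 cells bearing transfected cis-regulated MRTUs were exposed for 24 h; transcripts were read by RT-PCR and capillary electrophoresis.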

[9] = ATG_PXRE_CIS: Attagene CIS-FACTORIAL HepG2 Assay for human Pregnane X Receptor Element (PXRE) (AID 2282957); conditions: HepG2 Attagene CIS-FACTORIAL PXRE reporter, mRNA; actives raise or lower the signal
Procedure, shortened: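 Fluorescent capillary electrophoresis of amplified reporter cDNA gave the signal, collected 24 h after dosing HepG2 cells that held transfected cis-element reporter constructs.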

[10] = ATG_PPRE_CIS: Attagene CIS-FACTORIAL HepG2 Assay for human Peroxisome Proliferator-activated Response Element (PPRE) (AID 2282958); conditions: HepG2 PPRE cis-element reporter, Attagene transcription factor profiling; actives raise or lower the signal
Procedure, shortened: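 DMSO served as negative control and baseline for bidirectional curve fitting. Signal came from PPRE-regulated reporter mRNA in HepG2 cells, measured 24 h post-dosing by RT-PCR, 6-FAM primer extension and capillary electrophoresis.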

[11] = ATG_RORE_CIS: Attagene CIS-FACTORIAL HepG2 Assay for human RAR-related Orphan Receptor Element (RORE) (AID 2282959); conditions: HepG2 Attagene cis-factorial RORE reporter, mRNA; actives raise or lower the signal
Procedure, shortened: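 Transfect HepG2 with MRTUs; treat 24 h; extract RNA; RT with oligo(dT); PCR with reporter-specific primers; 6-FAM primer extension; HpaI digest 2 h at 37 C; capillary electrophoresis. Fit vs DMSO, bidirectional.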

[12] = ATG_Sox_CIS: Attagene CIS-FACTORIAL HepG2 Assay for human SRY-box transcription factor (SOX) (AID 2282960); conditions: HepG2 Attagene cis-factorial SOX reporter, mRNA; actives raise or lower the signal
Procedure, shortened: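 Fluorescence-labelled cDNA fragments from reporter transcripts, sized by CE, give the signal. Cells: HepG2, transiently transfected with cis-regulated reporter units. Exposure 24 h; DMSO negative control; bidirectional curve fitting.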

[13] = biological target: Transcription factor Sp1 (Homo sapiens) (UniProt P08047); assay: ATG_Sp1_CIS: Attagene CIS-FACTORIAL HepG2 Assay for human Specificity Protein 1 (Sp1) (AID 2282961); conditions: HepG2 Sp1 cis-reporter transcription, actives raise or lower the signal
Procedure, shortened: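 Chemicals are dosed onto HepG2 cells transfected with multiple cis-promoter reporter constructs, and after 24 h reporter RNA is reverse-transcribed, PCR-amplified and resolved by capillary electrophoresis for fluorescence quantitation; activity is scored up or down against DMSO.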

[14] = ATG_SREBP_CIS: Attagene CIS-FACTORIAL HepG2 Assay for human Sterol Regulatory Element Binding (SREBP) (AID 2282962); conditions: HepG2 Attagene cis-factorial SREBP reporter, mRNA; actives raise or lower the signal
Procedure, shortened: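 Values derive from bidirectional curve fitting with DMSO as baseline. The underlying measurement is reporter mRNA from cis-element-regulated units in transiently transfected HepG2, quantified by RT-PCR and capillary electrophoresis after 24 h exposure.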

[15] = biological target: Signal transducer and activator of transcription 3 (Homo sapiens) (UniProt P40763); assay: ATG_STAT3_CIS: Attagene CIS-FACTORIAL HepG2 Assay for human Signal Transducer and Activator of Transcription 3 (STAT3) (AID 2282963); conditions: HepG2, Attagene cis-factorial STAT3 reporter transcription; actives raise or lower the signal
Procedure, shortened: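 HepG2, MRTU-transfected, 24 h dosing. RNA → RT → PCR → FAM label → HpaI → CE. Bidirectional fit vs DMSO.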

[16] = ATG_TA_CIS: Attagene CIS-FACTORIAL HepG2 Assay for human TA Basal Promoter (AID 2282964); conditions: HepG2 Attagene CIS-factorial TA basal promoter reporter; actives raise or lower the signal
Procedure, shortened: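 Steps: transfect HepG2 with MRTUs; dose 24 h; isolate RNA, DNase-treat, reverse-transcribe; PCR and FAM-label reporter cDNA; digest with HpaI 2h at 37 C; run capillary electrophoresis. Activity fitted both directions against DMSO.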

[17] = ATG_TCF_b_cat_CIS: Attagene CIS-FACTORIAL HepG2 Assay for human T-Cell-Factor with beta-catenin (TCF/b-cat) (AID 2282965); conditions: HepG2 TCF/beta-catenin cis-reporter transcription, actives raise or lower the signal
Procedure, shortened: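 Using capillary electrophoresis as the read-out, labelled reporter cDNA fragments from transiently transfected HepG2 were sized and quantified. Exposure lasted 24 hours; activity in either direction was referenced to DMSO.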

[18] = ATG_M_32_CIS: Attagene CIS-FACTORIAL HepG2 Assay for M32 Transcription Factor (Internal Marker) (AID 2282949); conditions: HepG2 Attagene cis-factorial M32 reporter, mRNA; actives raise or lower the signal;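 also: background control marker of the multiplexed CIS panel rather than a real target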
Procedure, shortened: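 HepG2 transfectants (cis-regulated reporter transcription units) dosed 24 h. Reporter mRNA by RT-PCR plus CE, analysed as gain or loss relative to DMSO.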

[19] = ATG_PBREM_CIS: Attagene CIS-FACTORIAL HepG2 Assay for human Phenobarbital-responsive Enhancer Module (PBREM) (AID 2282955); conditions: HepG2 PBREM cis-reporter, Attagene multiplexed transcription; actives raise or lower the signal
Procedure, shortened: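 Multiplexed cis-reporter readout in human hepatoma HepG2 cells; PBREM-regulated transcript quantified after 24 h exposure by fluorescent RT-PCR fragment analysis. Signal changes up or down fitted relative to DMSO.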

[20] = ATG_GRE_CIS: Attagene CIS-FACTORIAL HepG2 Assay for human Glucocorticoid Response Elements (GRE) (AID 2282947); conditions: HepG2 GRE cis-reporter, Attagene multiplex mRNA; actives raise or lower the signal
Procedure, shortened: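 Cells (HepG2) bearing transfected cis-promoter reporter transcription units were treated with chemical for 24 hours. Reporter mRNA was measured via RT-PCR with capillary electrophoresis, and activity was fitted in both directions relative to DMSO.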

Measured: AC50

Transcription factor Sp1 (Homo sapiens), sequence (P08047 whole entry, looked up): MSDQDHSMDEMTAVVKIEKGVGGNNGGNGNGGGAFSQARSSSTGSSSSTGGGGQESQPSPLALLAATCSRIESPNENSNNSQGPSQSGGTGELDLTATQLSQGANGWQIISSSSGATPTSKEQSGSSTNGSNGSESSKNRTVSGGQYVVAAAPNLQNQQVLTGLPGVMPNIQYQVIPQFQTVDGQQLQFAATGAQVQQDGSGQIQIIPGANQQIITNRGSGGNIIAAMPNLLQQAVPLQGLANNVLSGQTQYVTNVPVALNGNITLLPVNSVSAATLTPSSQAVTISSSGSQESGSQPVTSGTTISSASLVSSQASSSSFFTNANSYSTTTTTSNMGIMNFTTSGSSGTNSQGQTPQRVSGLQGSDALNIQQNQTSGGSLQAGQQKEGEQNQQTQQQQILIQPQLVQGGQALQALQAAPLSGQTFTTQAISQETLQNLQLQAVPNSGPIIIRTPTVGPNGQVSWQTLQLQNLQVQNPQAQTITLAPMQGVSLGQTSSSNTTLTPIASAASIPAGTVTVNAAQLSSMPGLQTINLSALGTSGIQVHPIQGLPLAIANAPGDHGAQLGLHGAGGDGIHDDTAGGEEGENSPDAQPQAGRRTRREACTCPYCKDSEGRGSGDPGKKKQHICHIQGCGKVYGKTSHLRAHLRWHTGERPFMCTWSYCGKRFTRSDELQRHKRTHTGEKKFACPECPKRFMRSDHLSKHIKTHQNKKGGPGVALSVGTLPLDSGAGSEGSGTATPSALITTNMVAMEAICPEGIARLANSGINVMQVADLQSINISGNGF
Hypoxia-inducible factor 1-alpha (Homo sapiens), sequence (Q16665 whole entry, looked up): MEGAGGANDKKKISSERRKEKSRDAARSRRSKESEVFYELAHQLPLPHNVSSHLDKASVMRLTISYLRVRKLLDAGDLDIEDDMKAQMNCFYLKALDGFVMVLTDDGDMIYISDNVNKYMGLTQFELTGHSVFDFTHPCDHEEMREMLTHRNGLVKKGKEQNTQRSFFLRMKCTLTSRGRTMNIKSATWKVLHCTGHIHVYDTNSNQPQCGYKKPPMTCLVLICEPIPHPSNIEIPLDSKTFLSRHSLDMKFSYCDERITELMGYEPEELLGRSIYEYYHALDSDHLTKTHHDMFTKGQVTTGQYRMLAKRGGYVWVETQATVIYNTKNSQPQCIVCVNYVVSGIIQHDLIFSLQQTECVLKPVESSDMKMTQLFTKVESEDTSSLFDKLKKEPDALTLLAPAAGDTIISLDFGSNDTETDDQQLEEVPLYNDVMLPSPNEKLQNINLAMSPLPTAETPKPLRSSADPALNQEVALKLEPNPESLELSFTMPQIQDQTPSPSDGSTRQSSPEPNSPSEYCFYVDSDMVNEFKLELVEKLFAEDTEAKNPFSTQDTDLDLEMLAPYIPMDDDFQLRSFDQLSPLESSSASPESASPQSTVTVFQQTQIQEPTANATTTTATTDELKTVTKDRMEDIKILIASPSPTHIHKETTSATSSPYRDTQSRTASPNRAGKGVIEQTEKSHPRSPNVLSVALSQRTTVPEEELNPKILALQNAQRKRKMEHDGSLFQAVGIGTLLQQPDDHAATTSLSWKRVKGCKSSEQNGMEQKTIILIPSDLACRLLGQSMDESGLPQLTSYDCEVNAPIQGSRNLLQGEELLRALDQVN
Signal transducer and activator of transcription 3 (Homo sapiens), sequence (P40763 whole entry, looked up): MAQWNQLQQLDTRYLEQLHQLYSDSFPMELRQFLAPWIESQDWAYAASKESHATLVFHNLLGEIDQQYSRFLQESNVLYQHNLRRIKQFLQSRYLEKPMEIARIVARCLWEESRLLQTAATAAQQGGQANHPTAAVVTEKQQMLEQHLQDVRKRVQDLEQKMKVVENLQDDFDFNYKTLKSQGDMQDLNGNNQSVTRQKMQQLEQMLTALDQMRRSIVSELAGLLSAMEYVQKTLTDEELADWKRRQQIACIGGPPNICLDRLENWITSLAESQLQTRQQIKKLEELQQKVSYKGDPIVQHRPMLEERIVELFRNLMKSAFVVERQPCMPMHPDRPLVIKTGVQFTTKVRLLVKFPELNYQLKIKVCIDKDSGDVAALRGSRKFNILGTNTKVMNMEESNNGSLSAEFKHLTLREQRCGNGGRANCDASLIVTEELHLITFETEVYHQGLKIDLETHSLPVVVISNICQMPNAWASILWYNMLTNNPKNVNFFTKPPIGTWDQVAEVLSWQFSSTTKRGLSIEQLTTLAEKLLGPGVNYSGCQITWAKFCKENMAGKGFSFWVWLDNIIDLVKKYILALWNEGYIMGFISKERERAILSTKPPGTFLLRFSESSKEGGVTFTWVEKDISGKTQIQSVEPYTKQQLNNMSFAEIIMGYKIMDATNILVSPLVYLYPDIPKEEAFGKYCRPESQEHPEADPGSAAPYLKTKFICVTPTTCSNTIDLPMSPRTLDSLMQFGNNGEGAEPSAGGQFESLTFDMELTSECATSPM
Bile acid receptor (Homo sapiens), sequence (Q96RI1 whole entry, looked up): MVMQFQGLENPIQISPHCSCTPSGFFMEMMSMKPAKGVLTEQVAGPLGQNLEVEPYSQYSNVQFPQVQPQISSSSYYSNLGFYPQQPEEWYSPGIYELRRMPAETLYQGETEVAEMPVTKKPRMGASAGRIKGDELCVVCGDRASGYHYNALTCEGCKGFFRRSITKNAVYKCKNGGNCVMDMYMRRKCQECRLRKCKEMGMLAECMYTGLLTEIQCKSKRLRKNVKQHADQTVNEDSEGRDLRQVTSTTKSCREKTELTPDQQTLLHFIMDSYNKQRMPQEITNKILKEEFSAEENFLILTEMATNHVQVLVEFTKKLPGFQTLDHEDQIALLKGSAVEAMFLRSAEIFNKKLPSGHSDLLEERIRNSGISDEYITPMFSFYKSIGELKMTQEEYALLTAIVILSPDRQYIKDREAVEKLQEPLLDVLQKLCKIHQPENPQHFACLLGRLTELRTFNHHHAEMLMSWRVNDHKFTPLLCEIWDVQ
Heat shock factor protein 1 (Homo sapiens), sequence (Q00613 whole entry, looked up, the tested form may be a part): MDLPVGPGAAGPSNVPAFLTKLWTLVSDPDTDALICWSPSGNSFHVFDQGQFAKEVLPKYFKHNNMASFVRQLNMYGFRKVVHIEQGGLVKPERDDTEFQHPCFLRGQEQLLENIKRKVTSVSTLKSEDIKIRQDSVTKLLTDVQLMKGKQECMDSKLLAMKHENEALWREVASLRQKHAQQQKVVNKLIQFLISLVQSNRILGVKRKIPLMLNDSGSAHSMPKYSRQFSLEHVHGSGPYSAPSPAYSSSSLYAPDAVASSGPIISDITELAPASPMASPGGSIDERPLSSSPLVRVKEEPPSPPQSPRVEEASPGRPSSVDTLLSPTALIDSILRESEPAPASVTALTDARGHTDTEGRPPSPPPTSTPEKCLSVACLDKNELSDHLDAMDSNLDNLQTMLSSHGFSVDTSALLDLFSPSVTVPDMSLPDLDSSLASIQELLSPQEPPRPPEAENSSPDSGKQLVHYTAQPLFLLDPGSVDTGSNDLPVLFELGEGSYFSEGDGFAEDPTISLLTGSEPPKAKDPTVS
Hepatocyte nuclear factor 6 (Homo sapiens), sequence (Q9UBC0 whole entry, looked up): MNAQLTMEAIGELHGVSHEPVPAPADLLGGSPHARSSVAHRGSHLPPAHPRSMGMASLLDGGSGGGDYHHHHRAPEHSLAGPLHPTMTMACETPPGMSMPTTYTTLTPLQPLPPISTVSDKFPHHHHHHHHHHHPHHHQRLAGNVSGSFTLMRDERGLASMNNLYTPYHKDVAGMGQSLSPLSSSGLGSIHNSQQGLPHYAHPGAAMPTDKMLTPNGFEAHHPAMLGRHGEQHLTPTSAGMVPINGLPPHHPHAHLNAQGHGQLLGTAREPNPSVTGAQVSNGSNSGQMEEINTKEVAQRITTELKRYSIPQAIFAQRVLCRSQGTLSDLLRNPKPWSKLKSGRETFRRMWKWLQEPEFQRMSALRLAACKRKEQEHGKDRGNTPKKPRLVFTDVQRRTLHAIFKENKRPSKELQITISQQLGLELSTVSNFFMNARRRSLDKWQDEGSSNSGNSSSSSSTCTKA
Paired box protein Pax-6 (Homo sapiens), sequence (P26367 whole entry, looked up): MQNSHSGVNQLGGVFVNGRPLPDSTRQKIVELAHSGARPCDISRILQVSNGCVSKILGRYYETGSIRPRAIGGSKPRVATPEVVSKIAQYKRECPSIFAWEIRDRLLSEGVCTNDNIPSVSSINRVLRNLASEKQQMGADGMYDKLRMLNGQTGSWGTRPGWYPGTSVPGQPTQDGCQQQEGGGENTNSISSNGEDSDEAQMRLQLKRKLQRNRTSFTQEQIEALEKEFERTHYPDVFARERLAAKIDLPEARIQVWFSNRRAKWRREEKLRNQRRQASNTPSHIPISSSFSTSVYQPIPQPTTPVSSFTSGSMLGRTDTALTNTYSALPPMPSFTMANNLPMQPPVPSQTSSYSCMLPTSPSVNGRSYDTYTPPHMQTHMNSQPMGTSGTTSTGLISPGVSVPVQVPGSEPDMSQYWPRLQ

Cc1cc(C)c(C)cc1C
not listed: [18] | [19] | [20]
inactive: all other assays above

O=C1OC(=O)c2cc(Oc3ccc4c(c3)C(=O)OC4=O)ccc21
not listed: [5] | [10] | [17] | [19] | [20]
inactive: all other assays above

Cc1ccc(N/N=c2\c(=O)cc/c(=N/Nc3ccc(S(=O)(=O)O)cc3)c2=O)c(C)c1
active: [9] 42.6 µM
not listed: [6] | [10] | [16] | [20]
inactive: all other assays above

Cc1ccc(OC(=O)CC(C)C)cc1
not listed: [4] | [13] | [20]
inactive: all other assays above

Cc1cc(=O)n(-c2ccccc2)n1C
not listed: [4] | [6] | [10] | [20]
inactive: all other assays above

Nc1ccc2cc3ccccc3cc2c1
active: [9] 13.2 µM
not listed: [1]
inactive: all other assays above

FC(F)=C(F)OC(F)(F)C(F)(F)C(F)(F)F
not listed: [2] | [9] | [20]
inactive: all other assays above

Nc1cccc(C(F)(F)F)c1
not listed: [4] | [16] | [19] | [20]
inactive: all other assays above
